Assay outcomes from PubChem.
Rows were chosen to be rich in hits. Some 32% of all compounds tested hit in one or more screens of this group.
PostGolgi ctrl: inhibits growth of the yeast control strain; efflux-deficient yeast background strain, growth absorbance A615, 16 h; inhibition, % at 10 µM; 98,000 tested, 5% active; AID 738
CYP2C19 act: cytochrome P450 2C19 (human) activation; 96,000 tested, under 10 active; AID 1025; P33261; activation factor at 5 µM; recombinant CYP2C19, luciferin-H EGE luminescence; stronger effect = higher value; 0 = fully inhibited enzyme, 1 = untreated enzyme;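 active = activation factor of at least 2 at 5 µM in the primary screen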;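 note: 0 = wells with 2.5 mM tranylcypromine and 1 = vehicle-only wells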
Target sequence (P33261 whole entry, looked up): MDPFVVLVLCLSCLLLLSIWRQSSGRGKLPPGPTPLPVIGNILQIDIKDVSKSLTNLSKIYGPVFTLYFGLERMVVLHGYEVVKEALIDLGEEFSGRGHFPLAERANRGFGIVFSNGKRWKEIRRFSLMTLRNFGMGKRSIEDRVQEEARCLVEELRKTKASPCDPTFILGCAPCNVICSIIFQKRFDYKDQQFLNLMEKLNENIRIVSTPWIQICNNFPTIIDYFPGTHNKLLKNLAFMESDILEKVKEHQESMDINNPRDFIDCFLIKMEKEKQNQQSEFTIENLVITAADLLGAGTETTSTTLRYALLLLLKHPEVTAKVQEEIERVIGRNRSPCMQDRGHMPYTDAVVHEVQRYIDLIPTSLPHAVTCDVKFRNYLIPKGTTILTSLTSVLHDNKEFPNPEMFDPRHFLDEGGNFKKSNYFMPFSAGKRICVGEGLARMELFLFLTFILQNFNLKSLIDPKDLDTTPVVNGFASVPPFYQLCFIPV
CYP2C9 inh: blocks human cytochrome P450 2C9 | P11712 | CYP2C9 Supersomes, luciferin-H conversion, luminescence | inhibition, % at 5 µM | 96,000 tested, 20% active | AID 777;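 active = blocking of liver enzyme CYP2C9 beyond about 50% at 5 µM, limit read from the data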
CYP2C19 inhib: human CYP2C19 inhibition; P33261; CYP2C19 Supersomes, luciferin-H EGE luminescence, 30 min; inhibition, % at 5 µM; 96,000 tested, 21% active; AID 778;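 active = CYP2C19 inhibition above a set limit at 5 µM in the primary screen, cut at about 50% in these data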;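 note: plate controls were negative control wells for no effect and 2.5 mM tranylcypromine positive control for full effect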
PostGolgi yeast: growth inhibition of a yeast mutant, post-Golgi transport screen; inhibition, % at 10 µM; AID 739; 98,000 tested, 0.9% active; post-Golgi transport phenotypic cell assay;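 note: yeast cells grown in 1536-well plates; yeast grown about 18 h at 30C before absorbance read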
CYP2C9 activ: increases human cytochrome P450 2C9 activity | activation factor at 5 µM | P11712 | 96,000 tested, 1.4% active | recombinant CYP2C9, luciferin-H conversion, luminescence; stronger effect = higher value; factor 1 = untreated enzyme, 0 = blocked;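 active = activation factor of 2 or more for CYP2C9 at a 5 µM dose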;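 note: 0 = sulfaphenazole-blocked wells and 1 = vehicle-only wells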
An asterisk follows results filed as active; nt = no result shown. Cut-off read from the data, not from the text of the source, unless noted: active = inhibition above about 30%; inactive = the rest.

SMILES	PostGolgi ctrl	CYP2C19 act	CYP2C9 inh	CYP2C19 inhib	PostGolgi yeast	CYP2C9 activ
CC(Sc1ccc(Cl)cc1)C(=O)Nc1ccccc1C(=O)N1CCOCC1 (stereo unspecified)	3.1	1.1	-10.4	-5.0	-6.6	1.1
CCc1ccc2[nH]c(=O)c(C(c3nnnn3CCOC)N3CCN(c4ccccc4)CC3)cc2c1 (stereo unspecified)	5.0	0.5	68.7*	49.1	6.5	0.3
Cc1cc(C)n(CCn2nc(C)cc2C)n1	36.6*	0.6	0.8	40.0	-1.6	1
CCOC(=O)CNC(=O)CSc1nnnn1-c1ccc(C)c(C)c1	-2.8	0.8	-162.8	17.2	8.0	2.6*
CCOC(=O)c1[nH]c2ccc(Br)cc2c1NC(=O)CCN1CCCCC1	24.4	0.9	19.2	9.2	-7.8	0.8
COC(=O)c1cccc(NC(=O)CCCOc2cccc(C)c2)c1	15.7	0.2	58.0*	76.2*	-6.3	0.4
O=C(NCc1ccccc1)c1cc(-c2cccs2)on1	6.4	0.7	-28.6	27.6	-4.0	1.3
O=C1CCCN1Cc1ncnn1-c1ccccc1	3.4	nt	nt	nt	2.8	nt
Cc1cc2ccccc2n1CCNC(=O)C1CCCC1	4.0	0.1	51.5*	93.9*	23.4	0.5
CSc1nc2cc(Cl)ccc2s1	4.5	1	6.6	0.2	2.0	0.9
CCOc1cc(C2CC(=O)N3CN(C4CCCCC4)CSC3=C2C#N)ccc1O (stereo unspecified)	-5.8	0.5	82.0*	53.1*	15.1	0.2
Cc1ccc(-c2nc(C#N)c(N3CCCCC3)o2)cc1	10.2	0.9	8.8	7.3	-1.0	0.9
COc1ccccc1NC(=O)CSc1nc2ccccc2n1C(C)=O	1.0	0.6	45.1	39.6	-19.6	0.5
CCOc1cc(C2C(C(=O)O)c3cc(OCC)c(OCC)cc3C(=O)N2C)ccc1O (stereo unspecified)	0.3	1.2	-18.8	-15.2	-5.5	1.2
c1ccc(Cn2c(-c3cncs3)nc3ccccc32)cc1	12.4	0.3	94.2*	72.7*	0.8	0.1
N#Cc1c(-c2ccccc2)cc(C2CC2)nc1N	18.1	0.2	-59.8	80.0*	2.6	1.6
COc1ccccc1OCCCn1c(=O)oc2ccccc21	5.0	0	32.2	99.5*	3.2	0.7
COc1ccc(NC(=O)C23CCC(C)(C(=O)C2)C3(C)C)cc1 (stereo unspecified)	1.1	0.9	1.5	8.4	-6.9	1
O=C(NC1CCCCCCC1)c1ccc(CNc2c(N3CCOCC3)c(=O)c2=O)cc1	11.6	0.8	44.4	19.7	-11.2	0.6
COc1ccc(-c2cc3nc4n(c(=O)c3s2)CCC4)cc1	24.6	0.3	51.1*	70.1*	-0.3	0.5
COc1cc(CN2CCN(c3cccc(C)c3C)CC2)cc(Br)c1O	-3.1	0.7	23.3	32.1	-7.5	0.8
CNC(=O)c1cc2c(=O)n3cccc(C)c3nc2n(C(C)C)c1=N	7.5	1.1	-11.1	-8.6	13.5	1.1
CCOC(=O)c1c(C)[nH]c2ccc(O)cc12	nt	1	-0.2	0.7	nt	1
O=S(=O)(CCSc1nc2ccccc2s1)c1nc2ccccc2s1	89.5*	0.8	73.8*	24.5	8.1	0.3
Cc1cc(=O)[nH]c(SCc2nc3ccccc3s2)n1	-3.0	0.6	19.7	38.2	-2.5	0.8
SMILES	PostGolgi ctrl	CYP2C19 act	CYP2C9 inh	CYP2C19 inhib	PostGolgi yeast	CYP2C9 activ
CCOC(=O)c1c(NC(=O)CSc2nnnn2C)sc(CC)c1C	15.1	0.2	47.8	83.2*	0.0	0.5
O=S(=O)(Nc1cccc(CCc2ccccn2)c1)c1ccc2ccccc2c1	31.6*	0	26.8	99.3*	6.0	0.7
Cc1cc(C)c2[nH]c(=O)c(CN(CC3CCCO3)S(=O)(=O)c3ccc4c(c3)OCCO4)cc2c1 (stereo unspecified)	8.2	0.2	92.1*	77.7*	-5.2	0.1
CCOC(=O)C1CCN(C(=O)c2ccco2)CC1	-1.6	0.4	24.4	63.1*	10.7	0.8
CCOC(=O)c1ccccc1NC(=O)CC1SC(=NC)N(C)C1=O (stereo unspecified)	3.1	0.8	-13.1	17.4	4.5	1.1
Cc1cccc(OCCCCc2c(C)n[nH]c2C)c1	18.1	0.1	75.8*	89.2*	3.1	0.2
CCN1CCN(S(=O)(=O)c2ccc3ccccc3c2)CC1	6.0	0.3	-102.2	70.7*	-1.3	2*
CC1Cc2ccccc2N1C(=O)Cn1cc([N+](=O)[O-])cn1 (stereo unspecified)	0.1	0.9	0.6	11.5	-6.0	1
CC1=C(C(=O)OC2CCCC2)C(c2ccc(C)o2)C2=C(CC(c3cccs3)CC2=O)N1 (stereo unspecified)	22.4	0.9	71.7*	14.2	4.1	0.3
COc1ccc(-c2noc(CSc3nc4ccccc4c(=O)n3-c3ccccc3)n2)cc1	20.4	0.9	32.3	8.9	-0.9	0.7
O=C(NC1(C(F)(F)F)NC(=O)N(Cc2cccnc2)C1=O)c1ccc(F)cc1 (stereo unspecified)	1.2	0.7	31.4	34.3	-4.7	0.7
CCN(C#N)c1nc(NC(C)C)nc(NC(C)C)n1	6.7	0.7	72.8*	33.3	-5.7	0.3
CSc1ccc(/C=C/C(=O)c2ccc(NC(=O)Cc3ccccc3)cc2)cc1	8.2	0.9	36.5	9.0	1.0	0.6
O=S(=O)(Cc1cccc(F)c1)c1c[nH]c2ccccc12	2.8	0	81.3*	100.0*	1.0	0.2
COc1ccc(N2CCN(Cc3nc(N)nc(Nc4ccc(C)c(Cl)c4)n3)CC2)cc1	14.8	0.4	68.2*	59.0*	0.2	0.3
Cn1c(=O)c2cc(S(=O)(=O)N3CCC(c4ccccc4)CC3)ccc2n(C)c1=O	-5.8	0.8	68.4*	19.5	29.1	0.3
CCOC(=O)N1CCC(Nc2cc(C)nc3c(-c4ccccc4OC)c(C)nn23)CC1	1.1	0.2	79.1*	84.1*	-3.1	0.2
Cc1cc2ncc(-c3ncc(C(F)(F)F)cc3Cl)cn2n1	8.4	0.8	0.9	17.9	12.3	1
COc1ccc(OCC(O)CN(C2CCCCC2)C2CCCCC2)cc1 (stereo unspecified)	6.4	1	13.0	-3.6	0.2	0.9
Clc1ncn(C23CC4CC(CC(C4)C2)C3)n1	-8.9	0.9	0.9	14.2	-4.5	1
O=C(NC1(C(F)(F)F)NC(=O)N(Cc2cccnc2)C1=O)c1ccncc1 (stereo unspecified)	13.6	0.9	60.3*	10.5	-2.7	0.4
COc1ccc(NC(=S)NCc2ccco2)c(OC)c1	-1.2	0.2	36.1	81.0*	-1.6	0.6
Cc1ccc(N(CC(=O)Nc2cccc(C)c2)S(=O)(=O)c2cccc3nonc23)cc1	6.5	0.4	88.6*	55.0*	-4.7	0.1
O=C(O)CCC(=O)NC1CCCCC1	8.3	1.1	21.4	-7.6	0.2	0.8
Cc1ccc(NS(=O)(=O)c2ccc(C)c(C(=O)N3CCN(C)CC3)c2)cc1	-3.6	0.9	1.4	14.4	1.5	1
COc1ccc(C(NC(=O)c2ccc(-c3ccccc3)cc2)c2ccccc2)cc1 (stereo unspecified)	-12.6	0.9	-0.5	8.8	-3.0	1
